# Measured values reported in PubChem BioAssay (NCI).
# About 83,000 compounds went through this panel and 20% of them were active in at least one assay; those are over-represented in the sample as a whole.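 The test compound was applied at a single concentration to cells in 96-well plates for 48 hours, and percent growth was recorded.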 Values without a mark were called inactive. The source made the active and inactive calls. How the source made its calls: active means growth percent below 10; inactive means the rest.
# Tests used:
# Assay in all cases: NCI-60 one-dose screen, 48 h (100 = growth as untreated, 0 = no growth, -100 = all killed)
# Settings in all cases: 10 µM unless noted
# [1] = system: SK-MEL-2 melanoma
# [2] = system: EKVX NSCLC
# [3] = system: SN12C renal
# [4] = system: UO-31 renal
# [5] = system: TK-10 renal
# [6] = system: ACHN renal
# [7] = system: CAKI-1 renal
# [8] = system: A498 renal
# [9] = system: CCRF-CEM leukemia
# [10] = system: MOLT-4 leukemia
SMILES,growth [1],growth [2],growth [3],growth [4],growth [5],growth [6],growth [7],growth [8],growth [9],growth [10]
CCN(CC)Cc1cc(Nc2c3ccccc3nc3cc(Cl)ccc23)ccc1O,-74.2% (active),-55.1% (active),-36.9% (active),-72.9% (active),-65.6% (active),-97.3% (active),-75% (active),-61.4% (active),-11.9% (active),-28.9% (active)
C=C1CC[C@@H]2[C@](C)(COC(C)=O)[C@H](OC(C)=O)CC[C@@]2(C)[C@@H]1CC(Nc1ccc(S(=O)(=O)Nc2nc(C)cc(C)n2)cc1)C1=CCOC1=O (stereo not given in full),88.5%,74.5%,38.2%,71.2%,111%,71.6%,74%,85.3%,2.96% (active),24.6%
NS(=O)(=O)c1ccc(-n2ncc3c(=O)[nH]c(CN4CCN(c5cc6c(cc5F)c(=O)c(C(=O)O)cn6C5CC5)CC4)nc32)cc1,106%,92.6%,95%,70%,119%,94%,89.2%,102%,93.4%,97%
CCCCCCCCCCNC(=O)CCl,85.7%,95.9%,63.8%,58.1%,83.8%,78%,-59.4% (active),85.9%,57.8%,54.8%
CN(C)CCOc1ccc(-c2nc3ccc(-c4nc5ccc(N6CCN(C)CC6)cc5[nH]4)cc3[nH]2)cc1,25.7%,83.6%,63.5%,103%,90.7%,111%,89.6%,35.3%,85.4%,92%
COC(=S)SCN(CSC(=S)OC)c1ccc(Cl)cc1,106%,70.3%,80.7%,66.5%,109%,75.3%,62.8%,86.8%,77.7%,81.7%
CS(=O)(CCCCN=C=S)=NC(=O)c1c(F)c(F)c(F)c(F)c1F (stereo not given),88.3%,99%,90.9%,90%,76.9%,49.6%,96.3%,88.8%,73.5%,82.5%
COc1c2ccccc2c(OC)c2[nH]c(=O)ccc12,64.2%,27.8%,40.5%,59.9%,110%,65.1%,81%,48.3%,-58.7% (active),69.4%
O=C1c2cc3c(cc2-c2c1c1cc(Cl)c(Cl)cc1c(=O)n2CCCn1ccnc1)OCO3,22.7%,35.7%,-4.67% (active),1.1% (active),34.3%,-6.04% (active),11.9%,-29.9% (active),2.94% (active),-24.9% (active)
O=C1CCc2c(sc3[nH]c(=S)n(Cc4ccccc4)c(=O)c23)C1,-15.4% (active),13.9%,7.15% (active),-4.69% (active),29.6%,21.8%,24.1%,57.6%,4.68% (active),28.8%
OCCNCCNc1c2ccccc2nc2ccccc12,68.5%,109%,52.2%,65.4%,82.7%,65.3%,94.9%,83%,65.4%,16.7%
CC1=C(C)C(=O)OC([C@](C)(O)[C@]2(O)CC[C@@]3(O)[C@@H]4C[C@H]5O[C@]56CC=CC(=O)[C@]6(C)[C@H]4CC[C@]23COC(=O)c2ccc(C)o2)C1 (stereo not given in full),-63% (active),-46.9% (active),-61% (active),-96.6% (active),-89.8% (active),-95.7% (active),-87.2% (active),-78.3% (active),0.17% (active),4.89% (active)
O=[N+]([O-])c1cccc(-c2nc3sccn3c2-c2ccnc(NCCNS(=O)(=O)c3ccc(C(F)(F)F)cc3)n2)c1,26.9%,39.5%,33%,17.3%,57.9%,22.5%,30.3%,36.6%,20.2%,18.2%
CCN(C(=O)CN1CCN(c2cc3c(cc2F)c(=O)c(C(=O)O)cn3C2CC2)CC1)c1nc(-c2ccc(OC)cc2)cs1,79.2%,58.9%,9.96% (active),33%,77.2%,78%,75.7%,66.6%,61.2%,70.6%
Cc1cc(N/N=C/c2nc(-c3ccc(Cl)cc3)oc2C)c2cc(Br)ccc2n1,108%,86.4%,20.5%,55.9%,25.2%,75.8%,90%,92.6%,4.11% (active),15%
CS(=O)(=O)c1ccc(-c2cnc3ccc(-c4cccc(S(C)(=O)=O)c4)nn23)cc1,48.3%,67.5%,46.8%,24.2%,40%,22.4%,23.2%,-15.6% (active),18.4%,0.943% (active)
C/C(Cc1ccc(Cl)cc1)=C(\c1ccc(OCCN2CCCCCC2)cc1)c1ccc(OC(=O)Cc2ccccc2)cc1,90.6%,90.2%,68.7%,44.6%,86.7%,85.2%,79.4%,92.5%,57.2%,24.4%
CN(C)c1ccc(/C=C\C2=[N+](C)c3ccccc3C2(C)C)cc1,-3.85% (active),8.84% (active),-1.45% (active),55%,27.8%,4.49% (active),13.4%,48.2%,14.6%,15.7%
C[C@@H]1CC[C@@H]2[C@@H]1[C@H](OC(=O)/C=C/c1ccccc1)[C@]1(C3CCCCC3)C[C@@H](OC(=O)CO)[C@@]2(C)O1,92.3%,68.6%,16.6%,-51.7% (active),93.1%,14.8%,16.4%,-31.7% (active),62.8%,61.6%
CCCCCCCCCC(=O)Oc1ccc(/C(=C(/C)c2ccccc2)c2ccc(OCCN3CCCC3)cc2)cc1,-31.5% (active),44.1%,44.8%,7.66% (active),43%,35.2%,1.34% (active),1.68% (active),13.1%,2.39% (active)
C=C1CC2(OC1=O)C(=O)Nc1ccccc12 (stereo not given),92.5%,74.4%,40.5%,19.7%,22.3%,7.77% (active),31.5%,72.8%,0.987% (active),18.7%
Clc1cccc(Nc2nc(Nc3cnc4ccccc4c3)c3[nH]cnc3n2)c1,81.1%,41.3%,61.2%,60.7%,114%,73.5%,59%,60%,84.8%,90.6%
ClC1=C2NC=NC2n2c(nnc2-c2ccc(Cl)cc2)N1 (stereo not given),95.8%,105%,94.5%,92%,122%,109%,98.8%,73.1%,99.9%,99.6%
CCCCCCCCCCCCCCCCCCSC1=CC(=O)C(OC)=C(OC)C1=O,96.5%,91.3%,80.9%,76.6%,91.6%,93.1%,96.3%,97.1%,91.9%,91.9%
O=C1C2CC=CCC2C(=O)N1CNc1ccc(Cl)cc1 (stereo not given),94.2%,88.6%,90.8%,47%,107%,88.8%,90.2%,96.5%,120%,101%
COc1cc(NCCCCCN=C(N)NC(N)=NC(C)C)c2ncccc2c1,20.1%,42.2%,25.9%,76.7%,66.7%,105%,100%,110%,25.3%,27.9%
O=C(CN1CCN(c2cc3c(cc2F)c(=O)c(C(=O)O)cn3C2CC2)CC1)Nc1nc(-c2ccc(Cl)cc2)cs1,21.9%,35.4%,15.8%,20.2%,26.7%,25.1%,30.4%,4.43% (active),23.8%,30.5%
